Results filed as inconclusive are left out. The source made the active and inactive calls. Unless noted, the call rests on the fitted dose curve; in most records, active means well fitted curve in the direction sought with a large enough effect; inconclusive means small, poorly fitted or top-dose-only effect, or another doubt; inactive means no such curve, though single readings can be large; an effect the other way counts as inactive or inconclusive.

Assay [1] in a line: qHTS assay for measurement of the activity of small molecule inhibitors on Zika virus induced Caspase-3 activity in human iPSC derived neural progenitor cells (hNPCs) (AID 1224857). Further: nearly all actives have a fitted effect of over 65% in size. The method in brief: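 Zika virus (2 FFU/cell) infection of human iPSC-derived NPCs, 6 h, following 1 h compound preincubation. Read-out: Caspase-Glo 3/7 luminescence.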
Background: qHTS replaces the single test concentration by a dilution series.

A short description of assay [2]: qHTS assay for measurement of the activity of small molecule inhibitors on Zika virus induced Caspase-3 activity in human astrocytoma cells (AID 1224859). The method in brief: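 Caspase activation in ZIKV-infected SNB-19 cells (2 FFU/cell, 6 h) measured by Caspase-Glo 3/7 luminescence after 30 min RT; compound pre-incubated 1 h; normalised to uninfected and infected controls.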

Assay [3] is described as follows: Natriuretic polypeptide receptor (hNpr1) antagonism - Pilot counterscreen GloSensor control cell line (AID 1347045; calls by dose curve; further: potency means the concentration at half of the fitted maximal effect). The procedure, abridged: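 HEK293 cGMP-sensor cells; 2% GloSensor reagent 2 h RT; LOPAC compounds in 1:5 titrations 30-50 min; 50 uM SNP 20 min; luminescence pre-read and post-read.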
In general terms: A counterscreen serves to expose hits that act by an unwanted route or on another target.

In assay [4] the target is Atrial natriuretic peptide receptor 1 (Homo sapiens) (UniProt P16066). In words: Natriuretic polypeptide receptor (hNpr1) antagonism - Pilot screen (AID 1347049; calls by dose curve;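 further: agonist-evoked cGMP luminescence read 20 min after hNppA addition; series mostly up to about 58 µM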). The procedure, abridged: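 cGMP-sensor HEK293/hNpr1 cells, 1500/well, plated overnight at 37C. 2% GloSensor reagent, 2 h RT. Compound (23 nL pin transfer) 30 min RT, baseline luminescence pre-read. 0.1 nM hNppA, 20 min RT, post-read.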

In assay [5] the target is Atrial natriuretic peptide receptor 2 (Homo sapiens) (UniProt P20594). In words: Natriuretic polypeptide receptor (hNpr2) antagonism - Pilot subtype selectivity assay (AID 1347050; calls by dose curve). The procedure, abridged: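 Luminescence from a genetically encoded cGMP luciferase biosensor in hNpr2-expressing HEK293 cells is read before and 20 min after adding 1 nM hNppC. Test compounds, in interplate 1:5 titrations, are added 30-50 min ahead of the agonist.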

Assay [6] in a line: NS1 protein of Zika virus - qHTS assay to identify small molecule inhibitors in human HEK 293 cells (AID 1347053). Further: series mostly up to about 46 µM; nearly all actives have a fitted effect of over 55% in size. The method in brief:
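TR-FRET signal from two anti-ZIKV NS1 antibodies quantified NS1 in HEK 293 cells 24 h after MR766 infection at MOI = 0.5; compounds were added 1 h before virus. Uninfected cells and infected cells defined the NS1 normalization range.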

Assay [7] has as its target T1, Tyrosine-protein phosphatase non-receptor type substrate 1 (Homo sapiens) + Leukocyte surface antigen CD47 (Homo sapiens) (UniProt P78324+Q08722). In words: CD47-SIRPalpha protein protein interaction - LANCE assay qHTS validation (AID 1347057; active means well fitted curve in the direction sought with a large enough effect in the signal ratio, with a control signal flat, not every such curve was filed as active; the % refers to the signal ratio; further: series mostly up to about 38 µM). The method in brief:
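Inhibition of soluble CD47/SIRPalpha ectodomain association by titrated compounds, measured as 665/615 nm time-resolved FRET ratio after sequential 30 min room-temperature incubations.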

For assay [8], the target named is T1, Tyrosine-protein phosphatase non-receptor type substrate 1 (Homo sapiens) + Leukocyte surface antigen CD47 (Homo sapiens). In words: CD47-SIRPalpha protein protein interaction - HTRF assay qHTS validation (AID 1347058; active means well fitted curve in the direction sought with a large enough effect in the signal ratio, not every such curve was filed as active; the % refers to the signal ratio; further: series mostly up to about 38 µM). The method in brief: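 Soluble extracellular domains (6His-CD47, Avi-tag-biotinylated SIRPalpha) in PBS pH 7.4 with 0.05% IGEPAL CA-630. Compounds were preincubated 30 min at RT with CD47 and anti-His-Eu, then SIRPalpha and SAV-XL665 were added. TR-FRET 665/615 ratio.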
A general note: Time-resolved FRET reads energy transfer from a long-lived donor to a nearby acceptor.

Assay [9] shares this target. In words: CD47-SIRPalpha protein protein interaction - Alpha assay qHTS validation (AID 1347059).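 Further: bead proximity luminescence from CD47 binding SIRPalpha after compound preincubation with SIRPalpha.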 The procedure, abridged:
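SIRPalpha-biotin 25 nM + cpd, 30 min RT, dark; add CD47-His 12.5 nM, 30 min; add Ni-NTA/SAV beads 10 ug/mL, 30 min; AlphaScreen. Buffer PBS pH 7.4 + 0.05% IGEPAL CA-630. Non-biotinylated SIRPalpha as control inhibitor.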

Assay [10] has as its target Parathyroid hormone/parathyroid hormone-related peptide receptor (Homo sapiens) (UniProt Q03431). In words: qHTS for PTHR1 Agonists: Optimization Screen against the NCGC LOPAC library (AID 1347079).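 Further: GloSensor cAMP luminescence in HEK-293 GP2 cells expressing human PTHR1 with IBMX.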 The method in brief:
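Signal increase flags agonism. GP2 cells, derived from HEK-293, express human PTHR1 and a GloSensor cAMP construct.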

Assay [11] deals with N-terminal Xaa-Pro-Lys N-methyltransferase 1 (Homo sapiens) (UniProt Q9BV86). In words: qHTS Assay for Inhibitors of N-terminal methyltransferase 1 (NTMT1): LOPAC validation of the NTMT1 SAHH-coupled ThioGlo3 Assay (AID 1347143).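 Further: SAH from peptide methylation measured as thiol fluorescence via SAHH coupling and ThioGlo3; nearly all actives have a fitted effect of over 70% in size.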 Further: potency means the concentration at half of the fitted maximal effect. The method in brief: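 Steps: dispense 125nM NTMT1; pin-transfer test compounds at several concentrations, with 1uM RCC1-6 peptide as control; incubate 1 min; start with reagent holding 100uM SAM, 10uM SAHH, 15uM ThioGlo3; read at 0 and 30 min.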

Assay [12] concerns Zika virus NS2B-NS3 protease (unlinked). In words: Optimization of GU AMC qHTS for Zika virus inhibitors: Unlinked NS2B-NS3 protease assay (AID 1347151). Further: nearly all actives have a fitted effect of over 80% in size. Further: potency means the concentration at half of the fitted maximal effect. The procedure, abridged: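 Unlinked protease (25 nM final); buffer 10 mM Tris-HCl pH 8.0 + 0.01% Tween 20; AMC substrate; 15 min RT, dark; Δfluorescence normalized to no-inhibitor/no-enzyme controls; 4-parameter Hill fit.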

Assay [13] is described as follows: P-glycoprotein substrates identified in KB-3-1 adenocarcinoma cell line, qHTS therapeutic library screen (AID 1346986). Further: nearly all actives have a fitted effect of over 60% in size. The procedure, abridged: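 Viability by CellTiter-Glo after 72 h compound exposure at 37 degree C, 5% CO2. Cytotoxic call: curve class -1.1 to -2.4, maximum response >50%, AC50 < 10 uM, compared across KB-3-1 and P-gp-overexpressing KB-8-5-11.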

A short description of assay [14]: P-glycoprotein substrates identified in KB-8-5-11 adenocarcinoma cell line, qHTS therapeutic library screen (AID 1346987). Further: nearly all actives have a fitted effect of over 65% in size. The procedure, abridged:
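In this qHTS, P-gp-rich KB-8-5-11 cells received library compounds across a concentration range. Viability was quantified by luminescence after 72 h at 37 degree C.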

For the next assay, the target named is Furin (Homo sapiens) (UniProt P09958). In words: Furin counterscreen qHTS for Zika virus inhibitors (AID 1347149).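 Further: purified recombinant full-length human furin enzyme at 5 nM; fluorescence gain from furin cutting a BOC-RVRR-AMC peptide substrate over 15 min; top concentration of the series differs between compounds; nearly all actives have a fitted effect of over 70% in size.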 The method in brief:
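Counterscreen measures cleavage of 2 microM BOC-RVRR-AMC, below its ~15 microM Km, by 5 nM full-length human furin at pH 7.0 after a 15-min compound preincubation. Inhibition derives from the 15-min fluorescence increase at 37C.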

Assay [15] relates to Zika virus NS2B-NS3 protease (linked construct). In words: Confirmatory screen NINDS AMC qHTS for Zika virus inhibitors (AID 1347152).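 Further: AMC fluorescence gain from cleaved Bz-Nle-KRR-AMC substrate over 15 min; top concentration of the series differs between compounds; nearly all actives have a fitted effect of over 70% in size.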 The method in brief:
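Enzyme (1 nM, linked construct) was preincubated with compound for 15 minutes at room temperature in 10 mM Tris-HCl pH 8.0 with 0.01% Tween 20. Bz-Nle-Lys-Arg-Arg-AMC was then added to 10 microM, and AMC fluorescence was recorded immediately and after 15 minutes.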

Assay [16] relates to Zika virus NS2B-NS3 protease (unlinked complex). In words: Confirmatory screen GU AMC qHTS for Zika virus inhibitors (AID 1347153). Further: nearly all actives have a fitted effect of over 70% in size. The method in brief:
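Fluorescence change (ex 340/em 450 nm) over 15 min, ~20% substrate conversion, normalized to no-inhibitor and no-enzyme controls, then Hill-fitted. Unlinked protease at 25 nM; AMC peptide 10 µM.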

Chain of Parathyroid hormone/parathyroid hormone-related peptide receptor (Homo sapiens) (Q03431 whole entry, looked up): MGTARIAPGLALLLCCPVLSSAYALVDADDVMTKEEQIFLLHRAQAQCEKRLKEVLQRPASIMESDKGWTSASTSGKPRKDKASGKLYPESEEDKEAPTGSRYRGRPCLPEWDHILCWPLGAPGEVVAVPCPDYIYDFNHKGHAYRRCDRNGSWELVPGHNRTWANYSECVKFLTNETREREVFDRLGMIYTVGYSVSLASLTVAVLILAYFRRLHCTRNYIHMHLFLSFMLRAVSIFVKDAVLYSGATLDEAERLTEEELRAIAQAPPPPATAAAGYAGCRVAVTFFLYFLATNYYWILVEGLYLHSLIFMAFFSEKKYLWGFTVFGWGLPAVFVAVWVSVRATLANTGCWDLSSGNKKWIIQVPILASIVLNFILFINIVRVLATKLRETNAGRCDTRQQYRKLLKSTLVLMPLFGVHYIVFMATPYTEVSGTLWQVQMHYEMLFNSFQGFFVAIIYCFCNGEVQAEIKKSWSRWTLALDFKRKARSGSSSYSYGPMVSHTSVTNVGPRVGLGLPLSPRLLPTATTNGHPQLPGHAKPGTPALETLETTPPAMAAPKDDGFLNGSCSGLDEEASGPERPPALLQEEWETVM
Chain of Atrial natriuretic peptide receptor 1 (Homo sapiens) (P16066 whole entry, looked up): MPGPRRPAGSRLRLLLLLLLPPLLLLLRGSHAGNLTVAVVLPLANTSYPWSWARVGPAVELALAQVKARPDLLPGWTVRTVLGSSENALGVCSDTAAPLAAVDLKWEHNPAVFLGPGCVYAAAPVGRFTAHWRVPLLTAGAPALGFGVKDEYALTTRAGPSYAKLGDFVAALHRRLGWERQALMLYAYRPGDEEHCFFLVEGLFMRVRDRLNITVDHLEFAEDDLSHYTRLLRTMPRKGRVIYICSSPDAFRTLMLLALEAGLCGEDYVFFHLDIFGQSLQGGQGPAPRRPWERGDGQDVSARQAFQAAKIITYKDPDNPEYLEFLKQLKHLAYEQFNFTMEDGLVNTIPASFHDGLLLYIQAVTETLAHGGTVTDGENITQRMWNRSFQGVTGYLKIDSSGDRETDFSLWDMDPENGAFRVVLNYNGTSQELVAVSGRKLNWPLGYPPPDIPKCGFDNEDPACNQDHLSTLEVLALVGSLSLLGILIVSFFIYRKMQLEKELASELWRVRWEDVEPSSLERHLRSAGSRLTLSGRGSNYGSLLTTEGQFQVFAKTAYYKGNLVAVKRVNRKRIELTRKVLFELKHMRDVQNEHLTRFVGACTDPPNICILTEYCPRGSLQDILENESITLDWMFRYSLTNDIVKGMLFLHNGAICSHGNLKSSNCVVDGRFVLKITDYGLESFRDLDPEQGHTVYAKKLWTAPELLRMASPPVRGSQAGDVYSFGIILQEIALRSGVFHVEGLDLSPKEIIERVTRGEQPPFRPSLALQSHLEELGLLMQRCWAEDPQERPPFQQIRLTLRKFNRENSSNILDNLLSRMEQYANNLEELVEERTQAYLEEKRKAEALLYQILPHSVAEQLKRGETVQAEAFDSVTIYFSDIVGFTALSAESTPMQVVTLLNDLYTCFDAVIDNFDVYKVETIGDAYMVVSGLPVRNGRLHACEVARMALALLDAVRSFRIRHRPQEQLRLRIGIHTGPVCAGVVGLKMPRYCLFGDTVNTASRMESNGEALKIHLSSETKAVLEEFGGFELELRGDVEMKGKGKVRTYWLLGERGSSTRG
T1 sequence (P78324 whole entry, looked up, the tested form may be a part): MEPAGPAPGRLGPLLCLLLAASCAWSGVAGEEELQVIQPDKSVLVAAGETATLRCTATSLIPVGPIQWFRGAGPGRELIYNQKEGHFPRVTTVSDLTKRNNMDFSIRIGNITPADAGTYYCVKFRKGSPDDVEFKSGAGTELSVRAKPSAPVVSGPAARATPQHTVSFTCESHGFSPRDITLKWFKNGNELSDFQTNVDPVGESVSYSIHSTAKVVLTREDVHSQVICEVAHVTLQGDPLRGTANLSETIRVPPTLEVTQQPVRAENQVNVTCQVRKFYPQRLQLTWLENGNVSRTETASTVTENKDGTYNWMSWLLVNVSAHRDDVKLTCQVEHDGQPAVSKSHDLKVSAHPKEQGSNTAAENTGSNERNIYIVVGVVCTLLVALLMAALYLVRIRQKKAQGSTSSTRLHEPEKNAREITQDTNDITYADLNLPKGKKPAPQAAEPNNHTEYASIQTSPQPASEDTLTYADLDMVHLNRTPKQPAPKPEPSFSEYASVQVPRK
T1 sequence (Q08722 whole entry, looked up, the tested form may be a part): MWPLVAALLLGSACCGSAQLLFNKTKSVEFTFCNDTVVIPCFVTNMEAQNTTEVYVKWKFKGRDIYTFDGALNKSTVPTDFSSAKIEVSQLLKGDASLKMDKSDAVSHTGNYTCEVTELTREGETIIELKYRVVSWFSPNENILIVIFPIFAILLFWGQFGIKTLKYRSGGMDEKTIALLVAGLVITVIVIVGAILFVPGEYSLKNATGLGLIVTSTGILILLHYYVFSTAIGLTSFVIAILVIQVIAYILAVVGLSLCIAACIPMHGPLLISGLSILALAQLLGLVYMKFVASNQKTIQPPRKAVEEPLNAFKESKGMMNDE
Chain of Atrial natriuretic peptide receptor 2 (Homo sapiens) (P20594 whole entry, looked up): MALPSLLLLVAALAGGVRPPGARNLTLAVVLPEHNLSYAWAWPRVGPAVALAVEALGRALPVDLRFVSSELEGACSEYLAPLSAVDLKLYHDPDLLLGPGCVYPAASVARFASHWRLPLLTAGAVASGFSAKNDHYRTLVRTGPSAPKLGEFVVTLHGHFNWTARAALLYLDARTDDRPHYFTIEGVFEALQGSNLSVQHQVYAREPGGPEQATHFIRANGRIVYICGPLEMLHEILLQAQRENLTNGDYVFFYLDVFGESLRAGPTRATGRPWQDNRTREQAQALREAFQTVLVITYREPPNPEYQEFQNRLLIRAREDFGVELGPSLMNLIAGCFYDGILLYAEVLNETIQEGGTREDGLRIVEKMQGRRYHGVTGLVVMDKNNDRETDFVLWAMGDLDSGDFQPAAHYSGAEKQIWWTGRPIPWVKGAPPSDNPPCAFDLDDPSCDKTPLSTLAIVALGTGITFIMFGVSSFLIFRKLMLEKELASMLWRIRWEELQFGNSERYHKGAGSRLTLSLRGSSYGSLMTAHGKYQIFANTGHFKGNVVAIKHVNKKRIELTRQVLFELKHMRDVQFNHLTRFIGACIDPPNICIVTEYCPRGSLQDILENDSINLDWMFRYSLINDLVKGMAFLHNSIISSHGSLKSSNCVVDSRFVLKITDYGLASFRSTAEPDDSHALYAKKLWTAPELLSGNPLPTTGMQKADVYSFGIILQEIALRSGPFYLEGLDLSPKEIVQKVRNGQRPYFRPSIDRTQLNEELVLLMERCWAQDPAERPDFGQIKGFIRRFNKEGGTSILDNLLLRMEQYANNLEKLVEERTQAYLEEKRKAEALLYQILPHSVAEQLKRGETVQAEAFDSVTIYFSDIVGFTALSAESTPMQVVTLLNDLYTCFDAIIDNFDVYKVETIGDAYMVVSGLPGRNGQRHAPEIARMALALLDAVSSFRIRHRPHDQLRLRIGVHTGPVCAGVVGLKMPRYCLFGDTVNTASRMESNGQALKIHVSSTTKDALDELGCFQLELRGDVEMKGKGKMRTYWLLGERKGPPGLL
Chain of N-terminal Xaa-Pro-Lys N-methyltransferase 1 (Homo sapiens) (Q9BV86 whole entry, looked up): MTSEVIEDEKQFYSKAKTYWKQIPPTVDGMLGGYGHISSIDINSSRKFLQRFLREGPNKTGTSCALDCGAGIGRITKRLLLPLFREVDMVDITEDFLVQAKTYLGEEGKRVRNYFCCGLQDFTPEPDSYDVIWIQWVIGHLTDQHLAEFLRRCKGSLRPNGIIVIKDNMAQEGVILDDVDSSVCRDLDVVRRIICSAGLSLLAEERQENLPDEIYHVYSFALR
Chain of Furin (Homo sapiens) (P09958 whole entry, looked up): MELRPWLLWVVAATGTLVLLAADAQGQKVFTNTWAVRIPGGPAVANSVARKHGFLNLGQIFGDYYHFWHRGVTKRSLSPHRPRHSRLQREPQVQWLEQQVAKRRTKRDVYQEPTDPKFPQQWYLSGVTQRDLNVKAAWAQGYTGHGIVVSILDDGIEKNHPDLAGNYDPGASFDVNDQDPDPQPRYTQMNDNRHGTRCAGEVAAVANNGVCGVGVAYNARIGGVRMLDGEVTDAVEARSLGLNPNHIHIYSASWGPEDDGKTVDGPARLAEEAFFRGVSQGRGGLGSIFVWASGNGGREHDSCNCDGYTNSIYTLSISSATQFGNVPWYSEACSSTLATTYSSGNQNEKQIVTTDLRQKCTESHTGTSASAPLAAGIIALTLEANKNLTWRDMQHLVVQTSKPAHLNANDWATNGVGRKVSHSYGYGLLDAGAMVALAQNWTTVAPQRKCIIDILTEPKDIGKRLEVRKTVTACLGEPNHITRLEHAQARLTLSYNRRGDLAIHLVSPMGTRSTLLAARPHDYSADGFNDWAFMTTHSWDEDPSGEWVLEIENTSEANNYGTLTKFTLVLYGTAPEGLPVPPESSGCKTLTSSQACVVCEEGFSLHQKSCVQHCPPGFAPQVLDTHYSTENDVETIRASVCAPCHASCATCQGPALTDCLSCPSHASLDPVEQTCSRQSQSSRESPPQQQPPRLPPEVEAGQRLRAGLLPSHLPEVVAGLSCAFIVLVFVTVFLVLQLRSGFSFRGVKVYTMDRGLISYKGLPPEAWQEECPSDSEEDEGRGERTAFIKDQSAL

In the case of `CC(N)=NCCCC[C@@H](N)C(=O)O`, the Potency result in [1], in assay [2], in assay [3], in assay [4], in [5] and in assay [6] was “inactive” each time. Also, the Potency result in assay [7], in assay [9], in assay [10], in [11] and in [12] was “inactive” throughout. The result in [8] was inactive.
Turning to `N#Cc1cc([N+](=O)[O-])c2sc(C(N)=O)[n+]([O-])c2c1`, the Potency result in assay [1], in [2], in assay [13], in [14], in assay [4] and in assay [5] was “inactive” each time. The Potency result in [6], in assay [7], in assay [9], in assay [10] and in [12] was “inactive” each time. The Potency in assay [3] is 14.7 µM (active).
For the molecule `CCCc1c(-c2ccc(O)cc2)nn(-c2ccc(O)cc2)c1-c1ccc(O)cc1`, the Potency entry in [1], in assay [2], in assay [3], in assay [4], in assay [5] and in assay [6] was “inactive” each time. Besides, the Potency result in assay [7], in assay [9], in assay [10] and in assay [11] was “inactive” each time. The result in [8] was inactive.
As for `NC1(C(=O)O)CCc2cc(C(=O)O)ccc21` (stereo not drawn), the Potency result in [1], in assay [2], in [3], in assay [4], in [5] and in assay [6] was “inactive” throughout. In addition, the Potency entry in assay [7], in [9] and in [10] was “inactive” each time. The outcome in [8] was inactive. In addition, the Potency in [11] is 50.1 µM (active).
In the case of `c1ccc2c(c1)CCC[C@H]2Nc1nc2ccccc2[nH]1`, the Potency result in assay [1], in [2], in assay [3], in assay [4], in assay [5] and in assay [6] was “inactive” each time. Also, the Potency result in assay [7], in [9], in assay [10], in [11] and in assay [12] was “inactive” in each case. Also, in [8], the outcome was inactive.
On to `CC(=O)NCCc1c[nH]c2ccc(O)cc12`, for which the Potency entry in [1], in assay [2], in [13], in assay [14], in [3] and in assay [4] was “inactive” in each case. The Potency result in assay [5], in [6], in assay [9], in assay [10] and in [12] was “inactive” in each case.
Take `C=CCN1CCc2c(cc(O)c(O)c2Br)[C@@H](c2ccccc2)C1`: the Potency entry in assay [1], in [2], in [3], in [4], in assay [5] and in assay [6] was “inactive” throughout. Moreover, the Potency result (in assay [7]; in assay [9]; in assay [10]; with Furin (Homo sapiens); in assay [15]; in assay [16]) was “inactive” throughout. For the same molecule, the outcome in assay [8] was inactive. Also, the values for the Potency in [11] and in assay [12] were 35.5 µM (active) and 18.9 µM (active), respectively.
In the case of `Brc1c(Br)c(Br)c2[nH]cnc2c1Br`, the Potency entry in assay [1], in assay [2], in assay [3], in assay [4], in assay [5] and in [6] was “inactive” throughout. For the same molecule, the Potency result in assay [7], in [9] and in assay [10] was “inactive” each time. In addition, in [8], the outcome was inactive. In addition, in [11], the Potency was 50.1 µM (active).
For `OC[C@H]1O[C@@H](n2cnc3cncnc32)[C@H](O)[C@@H]1O`, the Potency entry in [1], in assay [2], in [3], in [4], in assay [5] and in assay [6] was “inactive” in each case. The Potency result in assay [7], in [9], in [10] and in [12] was “inactive” in each case. For the same molecule, the result in assay [8] was inactive. Also, the Potency in assay [11] was 3.16 µM (active).
In the case of `Clc1nccc2c1ccc1ccccc12`, the Potency entry in assay [1], in assay [2], in assay [3], in assay [4], in assay [5] and in assay [6] was “inactive” each time. In addition, the Potency result in assay [7], in assay [9] and in [10] was “inactive” each time. Besides, the outcome in [8] was inactive. In addition, the Potency in assay [11] was 50.1 µM (active).

These data come from PubChem BioAssay (NCATS).
